Records with an inconclusive call do not appear. Activity calls are given as the source filed them.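 The calls were made as follows, unless noted: active = aptamer binding inhibition above 30%, about 3 SD of noise from non-fluorescent compounds; inactive = inhibition at or below 30%.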
What was measured:
[1] = yeast TOR pathway RPL19A-GFP modulators, primary screen, cell-based, S. cerevisiae, multiplex flow cytometry (AID 1862; in the data active = percent of DMSO control GFP below about 86%;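 also: lower values mimic rapamycin by blocking the RPL19A rise seen in DMSO cells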); conditions: S. cerevisiae RPL19A-GFP strain, flow cytometry fluorescence, 3 h; at 10 µM; stronger effect = lower value
[2] = modulators of MEP2-GFP levels in yeast, primary screen, S. cerevisiae, multiplex flow cytometry (AID 1867;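 active = GFP response, as percent of the DMSO control, above the screen-wide mean plus 3 SD, about 139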;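 also: median GFP channel fluorescence of barcode-gated MEP2-GFP cells measured by flow cytometry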); conditions: S. cerevisiae MEP2-GFP strain, 3 h, at 10 µM, stronger effect = higher value, 100% means same as DMSO wells
[3] = modulators of CIT2-GFP expression in yeast, primary screen, S. cerevisiae, GFP fusion, multiplex flow cytometry (AID 1870;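 active = percent response above a set limit, the screen-wide mean plus 3 SD, cut at about 130% in these data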;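 also: barcoded CIT2-GFP strain pooled with four other GFP strains with rapamycin as positive control; median GFP fluorescence per well over plate mean of DMSO wells so 100% = DMSO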); conditions: 3 h, at 10 µM, stronger effect = higher value
[4] = modulators of LAP4-GFP expression in yeast, primary screen, S. cerevisiae, multiplex flow cytometry (AID 1873;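 active = GFP signal, as percent of the solvent control, above the screen mean plus 3 SD, about 149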); conditions: 3 h, at 10 µM, stronger effect = higher value
[5] = modulators of AGP1-GFP expression in yeast TOR pathway, primary screen, cell-based, multiplex flow cytometry, S. cerevisiae (AID 1887;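 active = GFP signal above the screen-wide mean plus 3 SD, that is over about 124.5% of the solvent control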;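 also: AGP1-GFP fusion strain of S. cerevisiae within a five-strain barcoded multiplex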); conditions: 3 h, at 10 µM, stronger effect = higher value
[6] = inhibitors of CD8+ T cell-vesicle binding, pilot screen, LFA-1/ICAM-1 modulator project, MLPCN validation set, flow cytometry (AID 2523;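 active = response below a set limit, under 55% cells CD8-positive and vesicle-bound, and CD8 cells' 90th-percentile brightness under 279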;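 as to vesicle binding response: mean PE anti-B7-1 fluorescence of CD8+ cells relative to row control; 100% = QL9-loaded vesicles with DMSO vehicle in the same plate row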); conditions: 2C mouse CD8+ T cells, at 7 µM, stronger effect = lower value; double positive events: measured here: CD8+/vesicle+ event percentage
[7] = molecular target: Integrin beta-1 (Homo sapiens) + Integrin alpha-4 (Homo sapiens) (UniProt P13612+P05556); assay: inhibition of HUTS-21 binding to VLA-4, pilot screen, VLA-4 allosteric modulator project, U937 cells, HUTS-21 mAb, flow cytometry, validation set (AID 2674;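 active = inhibition above 50%, about 3 SD of the validation set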;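 also: antibody binding induced by the VLA-4 ligand LDV present at three times its Kd; 0% = LDV ligand with antibody and no compound and 100% = antibody without LDV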); conditions: HUTS-21 LIBS mAb binding, at 6.7 µM, stronger effect = higher value, binding induced by LDV ligand
Sequence of Integrin beta-1 (Homo sapiens) + Integrin alpha-4 (Homo sapiens) (P05556 whole entry, looked up): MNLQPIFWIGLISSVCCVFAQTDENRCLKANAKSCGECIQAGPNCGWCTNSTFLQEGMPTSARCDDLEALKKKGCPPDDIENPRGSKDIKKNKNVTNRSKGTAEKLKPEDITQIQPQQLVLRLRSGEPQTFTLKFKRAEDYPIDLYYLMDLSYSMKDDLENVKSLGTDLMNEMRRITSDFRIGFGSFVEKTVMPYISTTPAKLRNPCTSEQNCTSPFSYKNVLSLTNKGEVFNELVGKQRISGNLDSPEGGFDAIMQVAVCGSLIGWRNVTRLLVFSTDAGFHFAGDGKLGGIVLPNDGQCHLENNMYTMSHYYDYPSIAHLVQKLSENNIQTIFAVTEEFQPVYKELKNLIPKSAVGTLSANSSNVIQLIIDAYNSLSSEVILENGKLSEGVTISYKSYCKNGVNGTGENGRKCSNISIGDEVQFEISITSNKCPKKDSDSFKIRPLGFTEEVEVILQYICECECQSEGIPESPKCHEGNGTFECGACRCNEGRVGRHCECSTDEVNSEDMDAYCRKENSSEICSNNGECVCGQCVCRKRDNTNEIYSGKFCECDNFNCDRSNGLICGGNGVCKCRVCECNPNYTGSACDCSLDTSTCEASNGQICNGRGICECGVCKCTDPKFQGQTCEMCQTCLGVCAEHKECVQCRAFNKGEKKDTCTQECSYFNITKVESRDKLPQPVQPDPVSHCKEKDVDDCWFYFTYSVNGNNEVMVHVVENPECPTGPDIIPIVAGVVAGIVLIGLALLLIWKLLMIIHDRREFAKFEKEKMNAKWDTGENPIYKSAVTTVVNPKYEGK
Sequence of Integrin beta-1 (Homo sapiens) + Integrin alpha-4 (Homo sapiens) (P13612 whole entry, looked up): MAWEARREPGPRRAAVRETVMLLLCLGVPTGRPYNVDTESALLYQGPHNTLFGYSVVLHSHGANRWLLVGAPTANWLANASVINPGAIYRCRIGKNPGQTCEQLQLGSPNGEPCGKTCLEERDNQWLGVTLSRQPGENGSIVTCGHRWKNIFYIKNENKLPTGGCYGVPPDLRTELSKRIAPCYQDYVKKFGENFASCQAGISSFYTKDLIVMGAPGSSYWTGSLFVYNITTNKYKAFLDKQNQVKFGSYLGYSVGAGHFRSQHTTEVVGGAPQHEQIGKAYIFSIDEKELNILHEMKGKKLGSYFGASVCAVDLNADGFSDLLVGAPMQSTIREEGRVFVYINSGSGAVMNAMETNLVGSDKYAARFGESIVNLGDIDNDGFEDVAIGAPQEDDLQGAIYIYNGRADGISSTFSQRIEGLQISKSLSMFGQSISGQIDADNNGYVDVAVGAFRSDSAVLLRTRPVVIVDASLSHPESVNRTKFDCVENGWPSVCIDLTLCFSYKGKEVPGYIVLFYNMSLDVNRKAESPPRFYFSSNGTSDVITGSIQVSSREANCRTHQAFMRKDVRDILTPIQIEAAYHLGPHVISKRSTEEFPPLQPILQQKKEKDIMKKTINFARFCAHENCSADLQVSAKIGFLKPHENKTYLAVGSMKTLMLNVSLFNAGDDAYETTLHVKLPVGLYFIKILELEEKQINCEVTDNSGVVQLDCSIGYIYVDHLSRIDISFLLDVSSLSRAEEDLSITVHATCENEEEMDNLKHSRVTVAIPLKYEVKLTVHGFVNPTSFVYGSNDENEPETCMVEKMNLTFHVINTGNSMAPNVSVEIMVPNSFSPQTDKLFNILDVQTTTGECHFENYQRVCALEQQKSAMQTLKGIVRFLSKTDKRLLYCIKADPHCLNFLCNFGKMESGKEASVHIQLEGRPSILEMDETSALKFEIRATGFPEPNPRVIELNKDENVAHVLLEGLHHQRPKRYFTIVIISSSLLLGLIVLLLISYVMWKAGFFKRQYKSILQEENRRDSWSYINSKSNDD

[8] = superoxide lowering in aged yeast cells, pilot screen, validation compound set (AID 2706;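 active = superoxide response below 65% of plate, a cut near 3 SD across the whole screen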;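 also: yeast exposed to compound for one week at 30 degrees C before staining; 100% = mean of all compound wells on the same plate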); conditions: S. cerevisiae aging, superoxide DHE fluorescence; at 10 µM; stronger effect = lower value
[9] = molecular target: Beta-adrenergic receptor kinase 1 (Homo sapiens) (UniProt P25098); assay: GRK2 binders displacing RNA aptamer, biochemical, validation, human GRK2, bead flow cytometry (AID 488806); conditions: bead-bound GRK2, FAM-aptamer displacement, at 10 µM, stronger effect = higher value
Sequence of Beta-adrenergic receptor kinase 1 (Homo sapiens) (P25098 whole entry, looked up): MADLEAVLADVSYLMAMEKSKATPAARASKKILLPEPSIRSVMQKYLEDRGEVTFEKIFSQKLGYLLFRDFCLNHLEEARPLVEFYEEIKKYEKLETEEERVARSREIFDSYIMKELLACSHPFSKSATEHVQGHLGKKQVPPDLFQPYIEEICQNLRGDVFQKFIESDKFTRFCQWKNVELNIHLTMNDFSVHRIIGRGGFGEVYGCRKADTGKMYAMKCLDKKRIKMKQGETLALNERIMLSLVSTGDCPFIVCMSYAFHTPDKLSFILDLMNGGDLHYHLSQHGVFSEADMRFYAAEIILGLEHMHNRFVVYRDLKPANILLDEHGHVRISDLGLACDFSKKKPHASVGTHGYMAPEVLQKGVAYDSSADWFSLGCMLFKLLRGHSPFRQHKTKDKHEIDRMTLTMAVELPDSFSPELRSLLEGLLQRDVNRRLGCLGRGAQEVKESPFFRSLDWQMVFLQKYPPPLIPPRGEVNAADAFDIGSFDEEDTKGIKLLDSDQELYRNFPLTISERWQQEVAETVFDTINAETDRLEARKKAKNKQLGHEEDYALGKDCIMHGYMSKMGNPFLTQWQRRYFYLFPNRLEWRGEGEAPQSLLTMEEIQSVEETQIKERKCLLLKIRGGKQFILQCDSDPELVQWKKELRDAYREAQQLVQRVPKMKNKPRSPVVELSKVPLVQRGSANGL

[10] = molecular target: Beta-2 adrenergic receptor (Homo sapiens) (UniProt P07550); assay: beta2AR agonists driving receptor internalization, pilot screen, cell-based, FAP fluorogen, flow cytometry, validation set (AID 504459;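 active = percent response above 42, roughly 3 SD of non-fluorescent test compounds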;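 also: agonist-driven loss of surface beta2AR via internalization measured by FAP dye flow cytometry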); conditions: Am2.2-beta2AR cells, FAP surface receptor flow cytometry; at 10 µM; stronger effect = higher value
Sequence of Beta-2 adrenergic receptor (Homo sapiens) (P07550 whole entry, looked up): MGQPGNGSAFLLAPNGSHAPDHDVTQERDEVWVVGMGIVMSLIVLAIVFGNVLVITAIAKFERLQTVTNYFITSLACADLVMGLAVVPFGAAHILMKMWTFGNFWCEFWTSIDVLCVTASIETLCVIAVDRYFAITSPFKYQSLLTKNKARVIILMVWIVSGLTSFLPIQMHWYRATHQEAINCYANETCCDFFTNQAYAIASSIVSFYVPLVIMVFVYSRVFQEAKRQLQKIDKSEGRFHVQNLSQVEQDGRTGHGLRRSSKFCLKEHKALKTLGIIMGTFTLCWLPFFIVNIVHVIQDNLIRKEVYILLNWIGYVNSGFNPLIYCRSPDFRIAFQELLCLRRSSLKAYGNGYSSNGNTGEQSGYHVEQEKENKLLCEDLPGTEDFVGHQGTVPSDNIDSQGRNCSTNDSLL

[11] = molecular target: AP-2 complex subunit beta (Homo sapiens) (UniProt P63010); assay: inhibitors of arrestin peptide binding to AP2, pilot screen, biochemical, validation set, GST-AP2 beads, flow cytometry (AID 504541;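 active = inhibition above 54%, about 3 SD of non-fluorescent compounds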;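 also: AP2 carries R879A mutation and is captured from E. coli lysate; bead-bound FITC arrestin peptide fluorescence measuring arrestin peptide binding to AP2; 0% = DMSO wells and 100% = excess unlabeled arrestin peptide control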); conditions: FITC arrestin peptide, at 10 µM, stronger effect = higher value, AP2 beta2 appendage fragment, R879A mutant
Sequence of AP-2 complex subunit beta (Homo sapiens) (P63010 whole entry, looked up, the tested form may be a part, one chain of several): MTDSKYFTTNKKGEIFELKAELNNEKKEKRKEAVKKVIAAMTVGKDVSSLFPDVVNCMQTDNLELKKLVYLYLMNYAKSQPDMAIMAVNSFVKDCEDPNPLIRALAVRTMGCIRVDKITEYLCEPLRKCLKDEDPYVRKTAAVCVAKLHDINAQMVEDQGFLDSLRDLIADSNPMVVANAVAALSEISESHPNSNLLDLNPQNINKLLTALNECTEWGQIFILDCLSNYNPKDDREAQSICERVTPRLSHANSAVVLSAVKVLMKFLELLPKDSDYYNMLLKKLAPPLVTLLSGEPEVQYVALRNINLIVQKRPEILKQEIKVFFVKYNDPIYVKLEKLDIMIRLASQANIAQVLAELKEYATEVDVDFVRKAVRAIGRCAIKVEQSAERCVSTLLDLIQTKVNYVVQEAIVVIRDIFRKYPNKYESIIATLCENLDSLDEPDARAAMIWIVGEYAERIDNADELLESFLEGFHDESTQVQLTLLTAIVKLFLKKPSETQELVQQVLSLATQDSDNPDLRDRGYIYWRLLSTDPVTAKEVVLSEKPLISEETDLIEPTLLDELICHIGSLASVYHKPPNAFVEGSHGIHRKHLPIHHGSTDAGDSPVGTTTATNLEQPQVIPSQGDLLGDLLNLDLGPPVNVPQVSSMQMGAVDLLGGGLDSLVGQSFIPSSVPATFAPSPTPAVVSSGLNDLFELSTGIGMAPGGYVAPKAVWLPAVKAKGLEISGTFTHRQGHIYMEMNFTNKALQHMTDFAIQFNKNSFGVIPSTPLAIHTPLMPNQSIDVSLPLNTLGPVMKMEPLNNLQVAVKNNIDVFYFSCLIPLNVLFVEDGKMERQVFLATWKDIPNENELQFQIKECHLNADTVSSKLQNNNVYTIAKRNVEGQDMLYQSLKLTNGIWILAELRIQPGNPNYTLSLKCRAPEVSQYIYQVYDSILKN

[12] = yeast V-ATPase proton transport modulators, S. cerevisiae, pHLuorin, HTS validation (AID 504600; in the data active = response above about 15%;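 also: plate controls were DMSO for no effect and reference compound for full effect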); conditions: S. cerevisiae pHLuorin cytosolic pH, at 10 µM, stronger effect = higher value
[13] = test system: anti-desmoglein-3 scFv antibody binding to human DSG3; assay: inhibitors of anti-DSG3 scFv binding to DSG3, pilot screen, biochemical, validation compound set, bead-based, flow cytometry (AID 588368;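 active = binding below the plate cutoff, the plate median minus 3 SD, with a reading above zero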;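 also: signal is the median channel fluorescence of bead-bound GFP antibody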); conditions: Protein G beads, DSG3-Fc, scFv-GFP binding, at 10 µM, stronger effect = lower value
[14] = inhibitors of fungal efflux pumps CDR1, CDR2, MDR1, pilot screen, validation compound set, multiplex, phenotypic (AID 588506;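 active = efflux inhibition above 0.42, the validation set average plus 4 SD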;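 also: Nile Red retained in cells so higher fluorescence means more efflux inhibition; 0 = negative control wells and 1 = enniatin B 25 µM full block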); conditions: S. cerevisiae pump-expressing triplex, Nile Red efflux flow cytometry; at 10 µM; stronger effect = higher value; the pumps come from Candida albicans
[15] = molecular target: ATP-binding cassette sub-family B member 6 (Homo sapiens) (UniProt Q9NP58); assay: ABCB6 transporter inhibitors, pilot screen, K562-ABCB6 cells, flow cytometry, validation set (AID 588550;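 active = inhibition above the screen-wide mean plus 3 SD, about 51%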;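 also: 0% = DMSO wells and 100% = benzethonium chloride 70 µM positive control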); conditions: K562-ABCB6 porphyrin accumulation, 1 h, at 10 µM, stronger effect = higher value
Sequence of ATP-binding cassette sub-family B member 6 (Homo sapiens) (Q9NP58 whole entry, looked up): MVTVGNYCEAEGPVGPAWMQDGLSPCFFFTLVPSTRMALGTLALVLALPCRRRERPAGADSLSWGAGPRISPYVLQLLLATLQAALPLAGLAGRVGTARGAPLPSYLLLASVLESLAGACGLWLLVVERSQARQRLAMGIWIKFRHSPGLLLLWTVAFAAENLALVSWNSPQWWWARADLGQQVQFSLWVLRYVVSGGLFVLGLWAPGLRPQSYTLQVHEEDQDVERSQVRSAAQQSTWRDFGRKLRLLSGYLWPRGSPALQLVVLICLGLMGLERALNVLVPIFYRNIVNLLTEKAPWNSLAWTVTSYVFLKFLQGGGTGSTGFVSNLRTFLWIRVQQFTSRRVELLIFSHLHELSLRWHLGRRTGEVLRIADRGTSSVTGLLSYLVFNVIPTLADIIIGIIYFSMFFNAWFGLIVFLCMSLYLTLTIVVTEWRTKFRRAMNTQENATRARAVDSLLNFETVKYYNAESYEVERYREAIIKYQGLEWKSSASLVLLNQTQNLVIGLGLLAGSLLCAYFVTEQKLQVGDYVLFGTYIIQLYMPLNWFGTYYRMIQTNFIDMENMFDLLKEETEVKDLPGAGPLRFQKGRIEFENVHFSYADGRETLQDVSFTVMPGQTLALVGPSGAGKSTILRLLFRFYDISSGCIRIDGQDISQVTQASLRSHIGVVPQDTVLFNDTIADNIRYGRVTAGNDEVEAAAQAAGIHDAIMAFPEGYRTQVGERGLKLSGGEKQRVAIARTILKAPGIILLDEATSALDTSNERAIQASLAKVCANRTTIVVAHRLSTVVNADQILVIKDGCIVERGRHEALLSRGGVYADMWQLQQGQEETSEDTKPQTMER

[16] = promoters of myeloid differentiation in arrested cells, primary screen, cell-based, GFP/MAC1 double positive, flow cytometry, validation set (AID 588685;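 active = differentiation response of at least 50%, scaled between solvent and reference control, from cells with both markers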;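 also: compound exposure lasts four days before antibody staining and flow analysis; 0% = DMSO wells and 100% = 5 µM fulvestrant positive control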); conditions: ER-HoxA9 marrow cells, stronger effect = higher value, normalized: vehicle 0, fulvestrant 100

SMILES | percent of DMSO control GFP [1] | GFP response vs DMSO [2] | percent response of DMSO control [3] | GFP response vs DMSO [4] | GFP response, % of DMSO [5] | double positive events [6] [%] | vesicle binding response [6] | inhibition [7] | superoxide response (% of plate) [8] | aptamer binding inhibition [9] | response [10] | inhibition [11] | response [12] | binding (% of control) [13] | efflux inhibition (fraction of control) [14] | inhibition [15] | differentiation response [16]
O=C(O)CCCCCCNC(=O)c1cncc(O)c1 | 104% (inactive) | 107% (inactive) | 105% (inactive) | 113% (inactive) | 115% (inactive) | 63.9 | 153% (inactive) | 13.4% (inactive) | 112% (inactive) | 7% (inactive) | -25.8% (inactive) | 12.7% (inactive) | -3.09% (inactive) | 97.3% (inactive) | 0 (inactive) | -5% (inactive) | -4% (inactive)
Cc1nc(N)sc1C(=O)N/N=C/c1ccco1 | 105% (inactive) | 107% (inactive) | 109% (inactive) | 114% (inactive) | 115% (inactive) | 62.5 | 145% (inactive) | -3.77% (inactive) | 89.3% (inactive) | -1% (inactive) | -0.95% (inactive) | 6.36% (inactive) | -5.39% (inactive) | 105% (inactive) | 0.08 (inactive) | -15% (inactive) | -4.57% (inactive)
CCC(C)n1ncn(-c2ccc(N3CCN(c4ccc(OCC5COC(Cn6cncn6)(c6ccc(Cl)cc6Cl)O5)cc4)CC3)cc2)c1=O (stereo not given) | 115% (inactive) | 110% (inactive) | 97.1% (inactive) | 133% (inactive) | 102% (inactive) | 58.2 | 22.8% (inactive) | 3.98% (inactive) | 53.9% (active) | 4% (inactive) | 8.75% (inactive) | -13.8% (inactive) | 1.4% (inactive) | 99.3% (inactive) | 0.55 (active) | 7% (inactive) | 6.49% (inactive)
O=C(O)c1ccc(-c2ccc(O)c(F)c2)cc1 | 105% (inactive) | 105% (inactive) | 111% (inactive) | 98% (inactive) | 102% (inactive) | 60 | 4700% (inactive) | -1.49% (inactive) | 96.3% (inactive) | -2% (inactive) | -5.66% (inactive) | -6.99% (inactive) | 3.09% (inactive) | 97.9% (inactive) | -0.17 (inactive) | -1% (inactive) | -6.6% (inactive)
O=S(=O)(CCc1nc2ccccc2[nH]1)c1ccc(Cl)cc1 | 98.6% (inactive) | 106% (inactive) | 98.6% (inactive) | 124% (inactive) | 99.7% (inactive) | 60.3 | 159% (inactive) | -7.25% (inactive) | 104% (inactive) | -2% (inactive) | 13.4% (inactive) | -4.72% (inactive) | -0.13% (inactive) | 103% (inactive) | -0.21 (inactive) | -7% (inactive) | -16.8% (inactive)
CC(C)(C)n1c(=O)[nH]c2c(c1=O)CCC2 | 105% (inactive) | 103% (inactive) | 98.3% (inactive) | 113% (inactive) | 110% (inactive) | 61.8 | 205% (inactive) | 8.25% (inactive) | 98.5% (inactive) | 0% (inactive) | -17.6% (inactive) | 66.2% (active) | 7.46% (inactive) | 100% (inactive) | 0.08 (inactive) | -3% (inactive) | -12.9% (inactive)
Nc1ccc2cn[nH]c2c1 | 104% (inactive) | 97.7% (inactive) | 98.6% (inactive) | 101% (inactive) | 102% (inactive) | 60.8 | 109% (inactive) | -3.77% (inactive) | 109% (inactive) | -1% (inactive) | 2.17% (inactive) | 0.32% (inactive) | -2.55% (inactive) | 102% (inactive) | 0.265 (inactive) | 32% (inactive) | -16.3% (inactive)
COC(=O)c1cc(OC)c(OC)cc1NC(=O)CN1C(=O)c2ccccc2C1=O | 97.1% (inactive) | 113% (inactive) | 93.9% (inactive) | 118% (inactive) | 99.4% (inactive) | 54.6 | 150% (inactive) | -22.3% (inactive) | 103% (inactive) | -2% (inactive) | -5.28% (inactive) | -9.37% (inactive) | -5.26% (inactive) | 98.4% (inactive) | -0.03 (inactive) | 2% (inactive) | -23.2% (inactive)
Nc1ccc2nc(Cc3ccccc3)[nH]c2c1 | 90.2% (inactive) | 150% (active) | 108% (inactive) | 82.5% (inactive) | 89.4% (inactive) | 60.5 | 192% (inactive) | 3.55% (inactive) | 102% (inactive) | 7% (inactive) | 10.6% (inactive) | -0.76% (inactive) | -0.84% (inactive) | 98% (inactive) | 0.48 (active) | 3% (inactive) | 15.6% (inactive)
CSc1ccc(/C=N/N2CCN(Cc3ccc(C)cc3C)CC2)cc1 | 100% (inactive) | 99.7% (inactive) | 110% (inactive) | 97% (inactive) | 96.3% (inactive) | 61.9 | 118% (inactive) | -5.11% (inactive) | 97.2% (inactive) | -2% (inactive) | 6.9% (inactive) | 7.81% (inactive) | 4.06% (inactive) | 103% (inactive) | 0.22 (inactive) | 25% (inactive) | 11.5% (inactive)
